Bioassay records: PubChem, National Center for Advancing Translational Sciences (NCATS)
Only some compounds are listed: those with a hit (about 2.9% of all), similar ones and a draw of the others.
PTAP TSG101 blk: qHTS Assay for Iinhibitors of HIV-1 Budding by Blocking the Interaction of PTAP/TSG101. Tumor susceptibility gene 101 protein (Homo sapiens), Q99816. Fluorescence polarization, FITC-PTAP peptide / Tsg101 binding. Potency, µM (doses to about 115 µM), for the others: top-dose activity change, negative = inhibition, usual class: inhibitors. 340,000 tested, under 10 active. AID 493005, 2010; active = well fitted inhibition curve with a large enough effect in the main read-out, with a control signal flat, not every such curve was filed as active; inconclusive = small, poorly fitted or top-dose-only effect, or effect the other way, or a change in a side signal; inactive = no such curve, though single readings can be large or run the other way; note: potency is the fitted concentration of half-maximal effect; % of control where 0% means no effect
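Fluorescence polarization binding of Tsg101 binding domain (10 uM final) to FITC-labeled PTAP peptide (50 nM final) in HEPES pH 7.5 buffer with NaCl, Tween 20, EDTA, TCEP. Compounds added before peptide; binding 20 min at RT.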
Rango dissoc inh: qHTS Assay for Inhibitors of RanGTP induced Rango (Ran-regulated importin-beta cargo) - Importin beta complex dissociation. Biochemical FRET Rango-importin beta, RanGTP-induced dissociation. Potency, µM (doses to about 46.1 µM), for inactives: at the top dose activity change, negative = inhibition. 0.071% of 340,000 active. AID 540253, 2011; note: potency is the fitted concentration of half-maximal effect; % of control where 0% means no effect; nearly all actives have a fitted effect of over 45% in size
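Rango (0.1 uM)–importin beta (0.25 uM) complex; RanGTP-RCC1 trigger; 45 min RT; CFP/YFP FRET read.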
Rango complex inh: qHTS Assay for Inhibitors of Rango (Ran-regulated importin-beta cargo) - Importin beta complex formation; Importin subunit beta-1 (Homo sapiens), Q14974; Rango CFP/YFP FRET sensor + importin beta, 45 min; Potency, µM (doses to about 92.2 µM), without a hit: top-dose inhibition of complex formation; 0.031% of 340,000 active; AID 540263, 2011;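 note: potency is the fitted concentration of half-maximal effect; 0% = DMSO wells and 100% = buffer wells lacking importin beta; nearly all actives have a fitted effect of over 15% in size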
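FRET biosensor Rango (snurportin 1 IBB between N-terminal EYFP and C-terminal Cerulean), 50 nM in PBS/1 mM DTT/0.02% Tween-20/0.1% BSA, preincubated 5 min RT with compound; 0.125 microM importin beta added, 45 min RT, CFP/YFP FRET ratio read.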
MmCpn inh: Inhibitors of TCP-1 ring complex (TRiC) of Methanococcus maripaludis (MmCpn): qHTS; Chaperonin Mm-Cpn (Methanococcus maripaludis); purified Mm-Cpn ATPase, ADP Transcreener TR-FRET; Potency, µM (highest dose often 76.9 µM), without a hit: at the top dose activity, negative = inhibition, actives largely listed as inhibitors; 0.031% of 330,000 active; active = well fitted inhibition curve with a large enough effect; inconclusive = small, poorly fitted or top-dose-only effect; note: potency is the fitted concentration of half-maximal effect; % is set by controls: 0 for no effect and ±100 for the full control effect; nearly all actives have a fitted effect of over 80% in size
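Measured: ADP formation by purified Mm-CPN. Conditions: 25 nM protein, 10 uM ATP, Tris pH 7.4 with Mg2+, K+ and DTT, 37°C for 30 min. Detection: Transcreener HTRF after 30 min at room temperature.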
D3 antag: qHTS of D3 Dopamine Receptor Antagonist: qHTS | D3R cells, DiscoveRx beta-arrestin luminescence, antagonist mode; hits give low values | max response, negative = inhibition, % | 2.5% of 360,000 active; in the data active = max response below about -50%; inconclusive = no clear call, values can overlap the other calls; note: % is set by controls: 0 for no effect and ±100 for the full control effect
Target sequence (P35462 whole entry, looked up): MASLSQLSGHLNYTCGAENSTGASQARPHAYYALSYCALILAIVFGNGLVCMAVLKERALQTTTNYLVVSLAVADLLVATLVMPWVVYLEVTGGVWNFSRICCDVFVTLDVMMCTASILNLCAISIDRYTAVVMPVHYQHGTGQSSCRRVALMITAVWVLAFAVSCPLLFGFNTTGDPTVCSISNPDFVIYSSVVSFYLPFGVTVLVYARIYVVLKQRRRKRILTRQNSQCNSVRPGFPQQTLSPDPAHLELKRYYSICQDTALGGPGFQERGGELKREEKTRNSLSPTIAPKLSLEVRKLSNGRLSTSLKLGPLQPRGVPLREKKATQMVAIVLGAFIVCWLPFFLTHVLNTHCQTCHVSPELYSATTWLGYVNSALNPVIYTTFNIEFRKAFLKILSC
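Cells expressing the human receptor were seeded at 1500 cells/well, incubated overnight at 37 degrees C in 5% CO2, then exposed to library compounds with dopamine controls for 90 minutes at 37 degrees C before luminescent detection.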
D3 ag: qHTS of D3 Dopamine Receptor Agonist: qHTS. D(3) dopamine receptor (Homo sapiens), P35462. D3R DiscoveRx beta-arrestin cells, luminescence, 90 min. max activation, %. 0.58% of 410,000 active. AID 652048, 2013; in the data active = max activation above about 30%; note: 0% is about no effect
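Agonist-mode cell screen: cells plated at 1500/well and incubated overnight at 37 °C, then exposed to library compounds for 90 min at 37 °C. Detection reagent was added for 30–60 min at room temperature, and luminescence was read.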
* hit, by the source's call; ? = inconclusive; · = no result shown; + = active, no number. Unless noted, calls come from the whole dose curve.

SMILES	PTAP TSG101 blk	Rango dissoc inh	Rango complex inh	MmCpn inh	D3 antag	D3 ag
O=C(CSc1nc2c([nH]c3ccccc32)c(=O)n1-c1ccccc1)NCC1CCCO1 (stereo unspecified)	-4%	6%	0%	-10%	-84*	-23
O=C(NC1CCCCC1)c1ccc2c(c1)N(Cc1cccc(F)c1)C(=O)c1ccccc1S2	·	·	·	·	·	5
CC(C)c1ccc(NC(=O)[C@H](NC(=O)[C@@H]2Cc3ccccc3CN2)c2ccccc2)cc1	-1%	-21%	-1%	3%	-98*	-19
CC1(C)CC(=O)CC(=NCC(=O)O)C1	-4%	26µM*	?	-1%	-19	-22
CCOC(=O)c1c(NC(=O)CN2CCCc3ccccc32)sc(C)c1C	1%	12%	0%	-1%	-10	6
Fc1ccc(COc2cccc(CNCc3ccncc3)c2)cc1	-3%	-9%	3%	0%	15	34*
COc1cc(-c2c(C(=O)c3ccccc3)[nH]c(N)c2C(N)=O)ccc1F	·	·	·	·	21	3
COc1cc(C(=O)N/N=C/c2ccsc2C)cc(OC)c1OC	-2%	0%	-2%	1%	-53*	-12
CCCCc1cc(=O)oc2cc(OCC(=O)NC3CCN(Cc4ccccc4)CC3)ccc12	-8%	0%	-1%	1%	-54*	-15
CN(C(=O)CSc1nc2ccc(NC(=O)c3cccs3)cc2s1)c1ccccc1	·	·	·	·	·	4
COc1ccc(CS(=O)(=O)/C(Cl)=C(/Cl)C(=O)Nc2ccc(OC)nc2)cc1	-1%	3%	1%	-6%	-51*	-17
O=C1CCCN1CCCNCC(=O)N1c2ccccc2Sc2ccccc21	0%	3%	0%	1%	-53*	-3
O=[N+]([O-])c1ccccc1-c1ccc(CN2CCN(c3ccccc3)CC2)o1	0%	-6%	0%	3%	-58*	0
Cc1cc(C)cc(N2CC(c3nnc(NC(=O)c4ccco4)s3)CC2=O)c1 (stereo unspecified)	·	·	·	·	·	-4
CCOc1ccccc1NC(=O)Cn1c(=O)n(-c2ccccc2)c(=O)c2c1c1cc(C)ccc1n2C	·	·	·	·	·	-1
COc1ccc(Cn2c(=O)[nH]c3cc(C(=O)NC4CCN(Cc5ccccc5)CC4)ccc32)cc1	-5%	-4%	1%	0%	-67*	-16
Nc1ncnc2c1ncn2[C@@H]1O[C@H](CNC(=O)[C@@H]2CCCN2S(=O)(=O)c2ccc(F)cc2)[C@@H](O)[C@H]1O	-5%	13%	0%	5%	0	37*
O=C(CCS(=O)(=O)c1ccccc1Cl)NCCC1=CCCCC1	-1%	7%	4%	-2%	17	1
COc1ccc(CC2(CO)CCN(C(C)COc3ccccc3)CC2)cc1 (stereo unspecified)	-4%	-11%	1%	1%	?	18
CCOC(=O)[C@@H]1[C@H]2COc3cc(OC)ccc3[C@@H]2N2C(=O)N(c3ccc(C(F)(F)F)cc3)C(=O)[C@]12C	0%	-1%	1%	1%	5	46*
O=C1c2ccccc2S(=O)(=O)c2cc(C(=O)N3CCN(c4ccc(Cl)cn4)CC3)ccc21	-4%	0%	0%	·	22	44*
C[C@@H]1CN([C@@H](C)CO)C(=O)c2cccc(NC(=O)Nc3ccc(F)cc3)c2O[C@@H]1CN(C)Cc1ccc(Oc2ccccc2)cc1	-2%	-11%	-4%	-14%	-71*	-14
O=C(c1ccc([N+](=O)[O-])cc1[N+](=O)[O-])N1CCc2ccccc21	-6%	3%	0%	1%	-51*	-13
FC(F)(F)c1cccc(N2CCN(Cc3cccnc3)CC2)c1	-3%	21%	-3%	-1%	-74*	-9
Cc1ccc(C)c(Cn2c(=O)c3c(nc4n3CCN4c3ccc(F)cc3)n(C)c2=O)c1	·	·	·	·	·	-5
SMILES	PTAP TSG101 blk	Rango dissoc inh	Rango complex inh	MmCpn inh	D3 antag	D3 ag
CCCNC(=O)c1ccccc1N1CCN(CCCCN2C(=O)C3CCCCN3C2=O)CC1 (stereo unspecified)	-10%	7%	1%	-1%	-72*	-8
CCOC(=O)/C=C/S(=O)(=O)c1ccc(NC(C)=O)cc1	-4%	12%	1%	-2%	-76*	-6
Cc1c(N=NC2=C(O)CC(C)(C)CC2=O)c(=O)n(-c2ccccc2)n1C	8%	1%	-1%	-4%	-63*	-45
CC12CC3CC(C)(C1)CC(C(=O)N1CCCC1)(C3)C2	-3%	22%	-1%	-1%	1	-1
O=[N+]([O-])c1cccc(/C=N\N=C2c3ccccc3-c3ccccc32)c1O	2%	6%	0%	-1%	-74*	-13
C/C(=N\NC(=O)C1(C)CC1(Br)Br)c1cccc(NC(=O)c2ccc(C)o2)c1 (stereo unspecified)	·	15%	0%	-3%	77	37*
Cc1cc(OCC(=O)NCCc2ccc(S(N)(=O)=O)cc2)c2c(C)cc(=O)oc2c1	-1%	-7%	9%	-3%	32	-1
CSc1ccc(CNc2nnnn2C)cc1	-1%	7%	3%	2%	-3	46*
Cc1ccc(S(=O)(=O)/N=C2/NC(=O)/C(=C/c3ccc(Br)o3)S2)cc1	-9%	1%	-5%	-2%	13	-1
O=C(Nc1ccccc1)C1=C(c2ccccc2)S(=O)(=O)CCS1(=O)=O	-7%	-8%	7%	-5%	-105*	-22
O=C1C=CC(=O)N1CCNc1ncc(C(F)(F)F)cc1Cl	-4%	15%	3%	0%	-113*	-12
CC1(C(=O)OCC(=O)Nc2cccc(S(=O)(=O)NC3=NCCCCC3)c2)CC1(Cl)Cl (stereo unspecified)	1%	2%	0%	0%	1	45*
O=C(CCCn1c(=O)c2cccn2c2cccnc21)Nc1ccccc1Br	·	·	·	·	·	-14
COc1cccc(Nc2nnc(Cc3cccnc3)c3ccccc23)c1	-2%	1%	5%	1%	-2	-6
CCC(=O)c1ccc(OCC(O)CN2CCN(C(c3ccccc3)c3ccccc3)CC2)cc1 (stereo unspecified)	1%	-9%	2%	0%	-88*	-62
CCC(C)n1ncn(-c2ccc(N3CCN(c4ccc(OC[C@H]5CO[C@](Cn6cncn6)(c6ccc(Cl)cc6Cl)O5)cc4)CC3)cc2)c1=O (stereo partly specified)	·	·	·	·	·	7
Cc1ccc(C(=O)NCCN2CCC(n3c(=O)[nH]c4ccccc43)CC2)cc1	·	·	·	·	-106*	-15
CN1CCN(C2Cc3cc(Cl)ccc3Sc3cc(F)ccc32)CC1 (stereo unspecified)	-6%	-21%	4%	·	-93*	-54
Cc1cccc(C)c1OCC(=O)NCc1nnc(SCC(=O)NC2CCCCC2)n1C	-12%	3%	-1%	1%	-72*	-7
COc1ccc(S(=O)(=O)N2CCN(Cc3nc4ccc(C)cc4o3)CC2)cc1OC	·	·	·	·	·	-5
Cc1nn(C)c(C)c1/C=C(/C(=O)C(C)(C)C)n1cncn1	-3%	1%	0%	-1%	-13	-3
